CRE Fsk mod: CRE-bla signaling modulation under forskolin stimulation | hit rate 2.5% among 71,000 | AID 662 | Potency, µM (doses to about 38.2 µM), for the others: at the highest dose activity change, negative = inhibition, actives largely listed as activators | CHO CRE-bla reporter (cAMP response element driving beta-lactamase), forskolin EC10, beta-lactamase ratio; active = well fitted activation curve with a large enough effect in the signal ratio, with a control signal flat, not every such curve was filed as active; inconclusive = small, poorly fitted or top-dose-only effect, or effect the other way, or a change in a side signal; the % refers to the signal ratio; also: % of control where 0% means no effect
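CHO CRE-bla cells, overnight plating in Opti-MEM with 0.5% dialyzed FBS; cpd titration + EC10 NKH 477, 3 h 37 °C; CCF4 2 h RT; ex 405/em 460 vs 530 ratio → %Activity, AC50.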
ERK AVP block: blocks ERK signaling stimulated by vasopressin | HEK293-V1b, vasopressin-stimulated pERK AlphaScreen | Potency, µM (series often up to 57.5 µM), for the others: at the highest dose activity, negative = inhibition, actives largely listed as inhibitors | hit rate 0.99% among 72,000 | AID 995; also: % is scaled to controls: 0 for no effect and ±100 for the full control effect; nearly all actives have a fitted effect of over 55% in size
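Overnight-seeded V1b-HEK293 cells in 1% FBS got compound, then vasopressin (25 nM final, 5 min, 37C), then lysis buffer. AlphaScreen detection of phospho-ERK; activity normalized to basal and full-stimulation controls.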
HEK293 cAMP cs: parental HEK293 cAMP activation (counter-screen). parental HEK293 CNG cAMP sensor, membrane potential fluorescence. Potency, µM (titrated, usually from 57.1 µM), for the others: at the top dose activation, most hits filed as activators. hit rate 2.5% among 73,000. AID 938; also: % of control where 0% means no effect; nearly all actives have a fitted effect of over 55% in size
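Parental HEK 293 cells stably expressing a modified CNG channel (no TSHR) report cAMP rise as membrane depolarization. Membrane potential dye with 100 uM RO 20-1724 was loaded for 60 min at room temperature, then compound added for 30 min; fluorescence read at 590 nm.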
TSHR agonist: agonists of human thyroid stimulating hormone receptor; P16473; HEK293-CNG-TSHR cells (CNG channel as cAMP sensor), membrane potential dye, cAMP; Potency, µM (top dose mostly 57.1 µM), for the others: top-dose activation, usual class: activators; hit rate 0.48% among 73,000; AID 926; active = well fitted activation curve with a large enough effect in the main read-out, with a control signal flat, not every such curve was filed as active; inconclusive = small, poorly fitted or top-dose-only effect, or a change in a side signal; inactive = no such curve, though single readings can be large or run the other way; % of control where 0% means no effect;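 also: the control signal comes from parental cells without the receptor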
Target sequence (P16473 whole entry, looked up): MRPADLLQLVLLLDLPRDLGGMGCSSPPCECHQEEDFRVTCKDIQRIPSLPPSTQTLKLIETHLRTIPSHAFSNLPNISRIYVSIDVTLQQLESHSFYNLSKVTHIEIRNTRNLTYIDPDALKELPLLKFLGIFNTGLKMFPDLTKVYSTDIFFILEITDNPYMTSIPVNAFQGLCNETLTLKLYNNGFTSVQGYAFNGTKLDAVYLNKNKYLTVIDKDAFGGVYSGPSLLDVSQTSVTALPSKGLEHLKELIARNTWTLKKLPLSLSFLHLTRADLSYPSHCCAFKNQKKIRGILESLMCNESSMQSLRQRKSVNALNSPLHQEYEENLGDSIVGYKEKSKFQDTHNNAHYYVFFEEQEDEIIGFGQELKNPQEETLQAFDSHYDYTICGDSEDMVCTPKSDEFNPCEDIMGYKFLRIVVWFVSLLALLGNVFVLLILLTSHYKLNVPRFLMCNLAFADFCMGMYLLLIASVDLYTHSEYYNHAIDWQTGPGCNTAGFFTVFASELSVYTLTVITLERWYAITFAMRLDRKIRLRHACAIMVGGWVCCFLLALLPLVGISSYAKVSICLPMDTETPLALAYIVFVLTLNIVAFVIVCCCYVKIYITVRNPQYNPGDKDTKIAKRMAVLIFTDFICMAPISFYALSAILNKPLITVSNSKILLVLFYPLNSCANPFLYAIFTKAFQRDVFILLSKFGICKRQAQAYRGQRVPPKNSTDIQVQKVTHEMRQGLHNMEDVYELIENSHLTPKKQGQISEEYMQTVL
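HEK 293 cells stably expressing TSHR and a cAMP-gated CNG channel; parental CNG-only cells as counterscreen. Cells preloaded 60 min with membrane potential dye plus 100 uM RO 20-1724, then compound 30 min; fluorescence read at 590 nm.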
IkB signaling: inhibitors of IkB signaling in ABC-DLBCL cells; ABC-DLBCL IkBa-CBG/CBR dual luciferase ratio, 4 h; response scale: scaled: untreated 0%, proteasome inhibitor 100%; Potency, µM (doses to about 57.1 µM), inactives show top-dose IkBa stabilization activation; hit rate 0.04% among 110,000; active = well fitted curve in the direction sought with a large enough effect in the signal ratio, not every such curve was filed as active; inconclusive = small, poorly fitted or top-dose-only effect, or a change in a side signal; the % refers to the signal ratio;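 also: the direction sought is a rising ratio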
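Curves were fitted separately to fusion (green), unfused (red) and ratio luminescence, then classed by r2, magnitude and activity. Cells: OCI-Ly3, 4 h compound plus doxycycline at 37C; 10 uM MG-132 defined full response.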
The depositor's hits bear a star; ? = inconclusive; / = no result shown; [ ] = remark or other dose. Rows were chosen to be rich in hits. Some 3.6% of all compounds tested hit in one or more screens of this group. Unless noted, calls follow the shape of the dose curve; as a rule, active = well fitted curve in the direction sought with a large enough effect; inconclusive = small, poorly fitted or top-dose-only effect, or another doubt; inactive = no such curve, though single readings can be large; an effect the other way counts as inactive or inconclusive. Potency is read from the fitted curve at half-maximal effect.

SMILES | CRE Fsk mod | ERK AVP block | HEK293 cAMP cs | TSHR agonist | IkB signaling
CC(C)c1ccc(OCc2nc(-c3ccccn3)no2)c(Br)c1 | 29% | -10% | ? | ? | ?
O=c1oc2ccc(Br)cc2cc1-c1nc2ccccc2o1 | ? | -7% | -46% | ? | 0%
COC(=O)c1ccc(Oc2nc3c(c(=O)n(C)c(=O)n3C)n2CCC(C)C)cc1 | 2% | 4% | 16µM* | ? | 1%
NC(=O)c1cnn2c(C(F)(F)F)cc(-c3ccc(F)cc3)nc12 | 10µM* | ? | -5% | 8% | 0%
Cc1cc(=O)[nH]c2nnc(SCc3ccc(C(F)(F)F)cc3)n12 | / | / | / | / | 2%
CCOC(=O)c1ccc(NS(=O)(=O)c2cnc[nH]2)cc1 | -3% | 19% | 11% | 1% | -2%
COc1ccccc1N1CCN(C(=O)c2cnn(-c3ccc(F)cc3F)c2C2CCNCC2)CC1 | / | / | / | / | -2%
Cc1ccc(C)c2[nH]c(=O)c(CN(Cc3nnnn3C3CCCCC3)CC3CCCO3)cc12 (stereo unspecified) | 1% | -8% | 25µM* | ? | ?
CCn1c(SCc2ccc(C#N)cc2)nnc1-c1ccc(S(=O)(=O)N2CCCCC2)cc1 | -4% | 25µM* | 20% | 4% | 11%
CC(=O)Nc1ccc(NC(=O)c2cc(C)nn2-c2ccccc2)cc1 | -1% | 13% | ? | ? | -1%
S=C(c1ccc(-c2ccc(Cl)c(Cl)c2)o1)N1CCOCC1 | 14% | ? | 17% | / | 0%
O=C(NCCc1ccccc1)c1cc(-c2cccc(Cl)c2)on1 | / | / | / | / | 0%
CCOC(=O)N1CCN(Cc2cc(=O)oc3ccc4ccccc4c23)CC1 | 6% | -3% | 25µM* | ? | 0%
COc1nnc(-c2ccc(N3CCOCC3)c(NC(C)=O)c2)c2ccccc12 | ? | -6% | 2% | -3% | 2%
CC(C)Nc1nc(NC(C)C)nc(N(C)C(N)=O)n1 | 10µM* | -25% | 2% | 1% | 0%
CCOC(=O)N1CCN(CCC(=O)Nc2ccc(C)c(Br)c2)CC1 | 20% | -24% | 5% | / | -3%
Nc1nc(-c2cccs2)cs1 | 18%[7.6 µM] | -8%[11.5 µM] | 6%[11.4 µM] | -3%[11.4 µM] | 1%[11.4 µM]
Nc1c(C(=O)NCC2CCCO2)c2nc3ccccc3nc2n1-c1ccccc1 (stereo unspecified) | 13µM* | -3% | 26% | -1% | ?
O=c1cnnc(SCCc2ccccc2)[nH]1 | 9% | ? | 32µM* | ? | 13%
CCC(C)(C(=O)NC1CCCCC1)N(Cc1ccco1)C(=O)c1ccc2c(c1)OCO2 (stereo unspecified) | -6% | -16% | 7.9µM* | ? | 2%
COCCCNC(=O)C1CCC(Cn2c(=O)c3sccc3n(Cc3ccc(F)cc3)c2=O)CC1 (stereo unspecified) | / | / | / | / | -2%
CC(C)Sc1nc2c(c(=O)n(C)c(=O)n2C)n1Cc1ccc(Cl)cc1 | 5% | ? | 7.9µM* | ? | 7%
CCOC(=O)c1c(C)c(C(=O)NCc2ccc3c(c2)OCO3)c(C)n1CC | ? | -25% | 1% | 13%[11.4 µM] | -1%
O=c1cnc2cnc(Oc3ccccc3)nc2n1Cc1cccs1 | -7% | -17% | 20µM* | ? | -4%[11.4 µM]
N#CCCCSc1nnc(-c2ccc(Cl)cc2)n1-c1ccccc1 | 20% | -25% | 25µM* | ? | 7%
SMILES | CRE Fsk mod | ERK AVP block | HEK293 cAMP cs | TSHR agonist | IkB signaling
CN(C)c1ccc(-c2nc(Nc3ccncc3)c3ccccc3n2)cc1 | 1.3µM* | 16µM* | -49% | ? | -7%[11.4 µM]
O=C(CN1C(=O)C2CC=C(Cl)CC2C1=O)Nc1ccc(C(=O)O)cc1 (stereo unspecified) | -1% | -4% | -1% | -2% | -1%
CCn1c(C(=O)N2CCCC(C(=O)NCCCc3ccccc3)C2)cc2sccc21 (stereo unspecified) | -11% | 16µM* | ? | ? | ?
c1cncc(-c2nccc(NCc3cccs3)n2)c1 | 2.5µM* | 32µM* | 14% | 8% | 3%[11.4 µM]
CCc1nc(N(CC)CC)c2oc3ccccc3c2n1 | 7.9µM* | 18% | 16µM* | ? | 1%
CCOC(=O)c1cccc(NC(=O)CCc2nc3cccnc3n2-c2ccccc2)c1 | / | / | / | / | 1%
NC(=O)c1c(NC(=O)c2cc(-c3ccc(F)cc3)on2)sc2c1CCCC2 | / | / | / | / | 3%
COC(=O)[C@@]1(Cc2ccc(OC)cc2)[C@H]2c3cc(C(=O)N4CCCC4)n(CCc4ccc(O)c(O)c4)c3C[C@H]2CN1C(=O)c1ccccc1 | ? | 5% | 6% | 4% | /
C=CCSc1nnc(NC(=O)CSc2nnc(C)s2)s1 | 16% | -5% | 3% | 0% | 3%
COc1cccc(CNc2nc3ccccc3n2CCN2CCCCC2)c1OC | 10µM* | -18% | 12% | 11% | 2%
Cn1c(=O)c2c(nc(N3CCCCC3)n2CCSc2nc3ccccc3s2)n(C)c1=O | 2% | 4% | ? | ? | 0%
COCCn1c(C(=O)N(C)C)cc2c1C[C@H]1CN(C(=O)c3ccccc3)[C@@](Cc3ccc(F)cc3)(C(=O)OC)[C@@H]21 | -5% | 4% | 16µM* | ? | /
Cc1nc2ccccc2n1-c1nc(-c2ccco2)cc(C(F)(F)F)n1 | -5% | -2% | 3.2µM* | ? | 1%
CCC(CO)NCc1ccc2c(c1)n(C)c(=O)n2C (stereo unspecified) | -4% | 0% | 0% | -1% | 5%
Cc1ccc(C)c2[nH]c(=O)c(CN(CC3CCCO3)C(=O)NC3CCCCC3)cc12 (stereo unspecified) | -2% | -3% | 4µM* | ? | 0%
COCCN1Cc2cccc(C(=O)Nc3ccc(Cl)cc3Cl)c2C1=O | / | / | / | / | -2%
O=[N+]([O-])c1ccc(CSc2ncnc3c2ncn3[C@@H]2O[C@@H](CO)[C@@H](O)[C@H]2O)cc1 | -6% | 4% | -10% | 7% | -6%
Cc1cccc(CNc2ccnc(-c3cccc(C#N)c3)n2)c1 | 19% | -25% | ? | ? | 6%[11.4 µM]
COC(=O)c1ccc(CSc2nc(C)nc3c2c(=O)n(C)c(=O)n3C)o1 | 2µM* | / | 25µM* | ? | 2%
CCN1Cc2cccc(C(=O)Nc3ccc(F)cc3)c2C1=O | / | / | / | / | 0%
Cc1ccc(C(=O)N2CCN(c3cccc(Cl)c3)CC2)cc1C | -13% | 17% | 26% | / | ?
Cn1c(=O)c(-c2ccc(F)cc2)nc2cnc(N3CCOCC3)nc21 | 2.5µM* | 14% | ? | ? | 1%[11.4 µM]
COC(=O)[C@@H](NC(=O)c1cc(-c2ccccc2)nc2ccccc12)c1ccccc1 | -4% | / | 3.2µM* | ? | -4%
COc1ncc2nc(-c3ccc(F)cc3)c(=O)n(CCc3ccccc3)c2n1 | ? | 4% | 4% | 5% | 0%[11.4 µM]

Screening data deposited in PubChem BioAssay by National Center for Advancing Translational Sciences (NCATS).
